Bioassay records: PubChem BioAssay, several laboratories
SENP6 block = SENP6 protease inhibitors, primary screen, biochemical, luminescence, uHTS; AID 2599, 2010; Recombinant SENP6 catalytic domain, aminoluciferin luminescence; inhibition, % at 10 µM; hit rate 1.8% among 330,000; Sentrin-specific protease 6 (Homo sapiens), Q9GZR1;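 active = inhibition above about 50% at the single tested dose, limit read from the data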;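 note: plate controls were DMSO wells with enzyme for no effect and DMSO wells lacking enzyme for full effect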
Target sequence (Q9GZR1 628-1112 limits assumed): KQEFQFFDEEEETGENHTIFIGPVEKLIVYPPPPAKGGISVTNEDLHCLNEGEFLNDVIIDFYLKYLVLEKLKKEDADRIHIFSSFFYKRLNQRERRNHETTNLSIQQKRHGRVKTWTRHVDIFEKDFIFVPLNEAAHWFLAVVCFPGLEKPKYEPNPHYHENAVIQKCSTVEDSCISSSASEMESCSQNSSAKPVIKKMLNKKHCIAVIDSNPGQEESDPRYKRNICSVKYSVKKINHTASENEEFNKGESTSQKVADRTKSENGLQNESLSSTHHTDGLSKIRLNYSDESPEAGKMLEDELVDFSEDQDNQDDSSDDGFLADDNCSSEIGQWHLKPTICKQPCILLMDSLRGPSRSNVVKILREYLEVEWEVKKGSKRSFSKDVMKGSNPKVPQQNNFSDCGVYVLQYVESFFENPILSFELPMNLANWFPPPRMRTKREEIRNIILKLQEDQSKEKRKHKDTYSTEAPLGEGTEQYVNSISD
SENP8 block-1 = human SENP8 protease inhibitors, primary screen, biochemical, fluorescence, Nedd8 protein substrate, uHTS | recombinant SENP8 | inhibition, % at 20 µM | hit rate 0.64% among 360,000 | AID 602440, 2012 | Sentrin-specific protease 8 (Homo sapiens), Q96LD8; in the data active = inhibition mostly above about 40%, no sharp cut-off; inactive = mostly below about 27%
HSP90 inh = HSP90 inhibitors, primary screen, cell lysate, luminescence | Heat shock protein HSP 90 (rabbit reticulocyte lysate; luciferase refolding) | Rabbit reticulocyte lysate, luciferase refolding luminescence, 3 h | inhibition, % at 5.6 µM | hit rate 0.91% among 290,000;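 active = inhibition above the screen-wide mean plus 3 SD, computed separately per campaign, cut at about 16% in these data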;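 note: 0% = DMSO wells and 100% = 60 µM geldanamycin wells; inhibitors lower the luminescence because luciferase stays unfolded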
SENP8 block-2 = SENP8 protease inhibitors, primary screen, biochemical, luminescence | purified SENP8, Z-RLRGG-aminoluciferin cleavage | inhibition, % at 10 µM | Sentrin-specific protease 8 (Homo sapiens), Q96LD8 | AID 2540, 2010 | hit rate 1.2% among 330,000; in the data active = inhibition above about 50%
SENP7 block = SENP7 protease inhibitors, primary screen, biochemical, luminescence, uHTS. recombinant SENP7, Z-RLRGG-aminoluciferin luminescence, 40 min. hit rate 1.5% among 330,000. inhibition, % at 5 µM;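 active = inhibition above about 50% at the single test dose, limit read from the data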;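 note: plate controls were DMSO with enzyme for no effect and no enzyme buffer wells for full effect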
HSP90 inh confirm = HSP90 inhibitors, confirmation, cell lysate, luminescence. shares compounds with HSP90 inh. rabbit reticulocyte lysate, luciferase refolding luminescence, 3 h. inhibition, % at 5.9 µM. hit rate 64% among 2,300. AID 1846, 2009; in the data active = inhibition above about 18%;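 note: 0% = vehicle wells and 100% = reference inhibitor wells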
luciferase ctr = firefly luciferase inhibitors, HSP90 counter-screen, confirmation, artefact control for HSP90 inhibitor project, biochemical, luminescence, triplicate. purified native firefly luciferase. hit rate 48% among 2,300. shares compounds with HSP90 inh. inhibition, % at 5.9 µM. AID 1847, 2009;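 active = inhibition above the mean inhibition of all tested sample wells plus 3 SD, cut at about 10% in these data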;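 note: 0% = DMSO with luciferase and 100% = wells lacking luciferase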
Active calls of the source: *; / = not tested or not shown. An excerpt weighted towards active compounds, which were near 2.8% of everything screened.

SMILES	SENP6 block	SENP8 block-1	HSP90 inh	SENP8 block-2	SENP7 block	HSP90 inh confirm	luciferase ctr
O=C(Cc1coc2cc3c(cc12)CCC3)OCC(=O)N1CCCC1=O	5.0	-2.4	26.6*	-7.6	-2.8	12.0	-18.6
CN(C)C1=NC(=O)/C(=C\c2ccccc2)S1	13.5	12.8	37.7*	7.1	-6.5	-10.8	-14.5
Cc1oc(-c2ccc3c(c2)OCCO3)cc1C(=O)NC(Cc1ccccc1)C(=O)O (stereo unspecified)	3.3	-15.3	39.3*	2.9	2.7	65.4*	18.3*
Oc1ccccc1/C=N/NC1=NCCCCC1	3.4	-111.8	2.8	-8.9	-9.3	/	/
C/C(=N\Nc1nc(C(=O)O)cs1)c1ccccc1	-2.5	/	29.0*	-10.0	7.9	-4.7	-7.2
O=[N+]([O-])c1ccc(N=Nc2ncc[nH]2)cc1	11.2	31.0	55.5*	-1.1	-5.4	56.6*	-18.4
COc1ccc(C(=O)NNC(=O)C(=O)NC2CCCCC2)cc1	-6.2	3.4	19.3*	-9.5	1.9	0.0	-1.1
COc1ccc(NC(=O)c2ccc(COCC(F)(F)C(F)F)cc2)cc1	-20.2	20.3	18.9*	-9.3	-2.7	-2.6	-7.6
O=C(c1cn(-c2ccccc2)nc1-c1ccc(Br)cc1)N1CCOCC1	7.3	20.3	95.4*	-4.7	-1.4	1.3	-0.7
CCC(=O)NC1=C(Cl)C(=O)C(NC(=O)CC)=C(Cl)C1=O	22.9	50.4*	29.9*	-12.5	-5.4	12.1	74.6*
CN1CCN(CC#CCC(O)(c2ccccc2)C2CCCC2)CC1 (stereo unspecified)	-24.2	4.0	1.5	-8.3	-2.9	/	/
COC(=O)C1(O)CC(C(C)C)=NN1C(=O)c1ccccc1 (stereo unspecified)	-3.6	19.5	1.8	-3.7	-5.8	/	/
O=C1c2ccccc2NC(c2ccc3c(c2)OCCO3)N1c1ccc2c(c1)OCCO2 (stereo unspecified)	4.7	-288.6	22.3*	2.8	-5.4	16.7*	3.0
CNC(=S)N/N=C/c1ccc(-c2ccc(C(=O)O)cc2)o1	-0.4	-448.6	33.9*	-6.0	0.5	36.8*	-2.3
CC1Cc2ccccc2N1CC(=O)NC(=O)NCc1ccco1 (stereo unspecified)	3.2	-31.9	-1.1	-1.7	-4.4	/	/
CCCn1c(SCC(=O)NCCc2ccc(Cl)cc2Cl)n[nH]c1=O	-15.4	7.1	-1.3	-10.5	-0.4	/	/
Cc1nn(C(C)(C)C)c(C)c1/C=N/OC(=O)Nc1ccc(Cl)c(Cl)c1	59.2*	16.3	78.3*	42.7	44.0	85.9*	84.9*
O=C(Nc1ncccn1)C1CCCN1S(=O)(=O)c1ccc(Cl)c(Cl)c1 (stereo unspecified)	-10.4	17.9	1.0	-1.5	6.0	/	/
Cc1cc(C(=O)Cn2nc(C(=O)O)c3ccccc3c2=O)c(C)n1-c1cccc(C(F)(F)F)c1	-3.6	8.4	-1.6	-0.2	3.7	/	/
COC(=O)NCCOC(=O)N(O)c1ccc(Br)cc1	-3.2	14.0	50.1*	-9.6	-10.8	75.1*	-19.9
O=c1nc(-c2ccccc2)n(-c2ccccc2)c2ncccc12	-17.9	7.0	0.2	-3.3	-0.8	/	/
COc1ccc(OCc2cccc(C(=O)NN)c2)cc1	21.0	9.0	43.9*	6.6	6.4	54.1*	30.3*
COc1ccc(NC(=O)N2CCCC(c3nc(-c4ccc(C(C)C)cc4)no3)C2)cc1 (stereo unspecified)	-6.5	11.3	65.4*	-1.5	-0.8	1.0	-12.9
COc1ccc(C(=O)Nn2c(SCc3cccc([N+](=O)[O-])c3)nc3ccccc3c2=O)cc1	7.3	9.4	44.4*	0.0	2.2	49.9*	42.0*
O=C1C(Nc2ccccc2)=C/C(=N/S(=O)(=O)c2cccs2)c2ccccc21	/	82.8*	37.4*	/	/	94.4*	2.5
SMILES	SENP6 block	SENP8 block-1	HSP90 inh	SENP8 block-2	SENP7 block	HSP90 inh confirm	luciferase ctr
CC(C)(C)NC(=O)CSCc1ccc(Br)cc1	-9.8	8.7	-1.6	-9.9	-10.2	/	/
O=C(/C=C/c1cccs1)Nc1ccncc1	26.7	8.8	-4.0	10.0	18.6	/	/
CC1Cc2ccccc2N1C(=O)CSc1nc2cc3c(cc2cc1C#N)OCO3 (stereo unspecified)	5.6	-210.3	-0.8	-3.4	6.9	/	/
CCC(C)c1ccccc1N1CC(C(=O)N2CCN(S(=O)(=O)c3ccccc3Br)CC2)CC1=O (stereo unspecified)	4.6	7.9	/	7.8	6.5	/	/
CCCN=C(C)c1c(-c2ccccc2)[nH]n(-c2nc3ccccc3s2)c1=O	0.0	13.2	-3.2	-1.3	-0.4	/	/
COCCC(=O)N1CCOCC1c1cc(C(=O)NCc2ccccc2)no1 (stereo unspecified)	/	15.7	/	/	/	/	/
O=c1oc2ccccc2c(NC(c2ccccc2)c2ccccc2)c1[N+](=O)[O-]	-20.1	12.6	-0.5	-11.3	-11.3	/	/
Cc1ccccc1NC(=O)N1CCCC(c2nc(-c3ccc(C(C)C)cc3)no2)C1 (stereo unspecified)	-6.5	12.8	69.9*	7.4	-1.1	3.5	-24.2
COC(=O)c1sccc1N/N=C/c1ccc(OC)c(OC)c1OC	20.8	-404.8	-5.5	2.3	3.2	/	/
COC(=O)CC1=C(C)C(=O)CC2C(C)(C)CCCC12C (stereo unspecified)	-11.8	3.3	18.6*	-5.7	-2.2	0.7	-6.6
CCn1c(O)c(C=NCc2ccccc2)sc1=S	-0.1	5.0	-1.0	-0.2	0.3	/	/
CCn1cc(C(=O)NC2CCc3ccccc32)c(=O)c2ccc(C)nc21 (stereo unspecified)	/	/	26.8*	/	/	-2.6	-8.8
COc1ccc(/C=C/C(=O)NC(=S)NNC(=O)c2cc(OC)c(OC)c(OC)c2)cc1	-5.4	-18.8	25.6*	0.2	-1.1	60.7*	26.9*
Cc1ccc2nc(-c3cc(-c4ccccc4)no3)cn2c1	44.4	-233.1	25.4*	32.4	89.7*	68.6*	57.8*
O=C(CN1CCN(c2ccccc2)CC1)N1N=CCC1c1ccccc1 (stereo unspecified)	-30.8	14.6	38.8*	-1.8	2.4	-8.8	-9.3
O=c1oc(C2(O)CCCCC2)cc2ccc(Br)cc12	-21.3	-28.5	/	-12.6	-12.9	/	/
COc1ccccc1N1CCN(S(=O)(=O)CCNC(=O)c2ccco2)CC1	/	17.2	/	/	/	/	/
COCCn1c(C)cc(C(=O)COC(=O)c2ccc3ncsc3c2)c1C	-0.6	5.9	2.7	-1.1	3.6	/	/
